From PubChem
Most compounds without a hit are left out; they make up all but 4% or so of the library.
TWEAK-Fn14 inh = inhibitors of TWEAK-Fn14 signaling, primary screen, luciferase reporter cells, uHTS; 360,000 compounds, 2% hits; inhibition, % at 10 µM; TWEAK-stimulated Fn14 reporter cells, luciferase luminescence, 8 h; in the data active means inhibition above about 50%
MITF TRPM1 inh = inhibitors of MITF-dependent TRPM1 promoter reporter, primary screen, cell-based, SK-MEL-5, single point, luciferase; SK-MEL-5 TRPM1 promoter luciferase, 24 h; inhibition, % at 12.5 µM; 330,000 compounds, 0.83% hits; AID 488899, 2010;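 active means mean inhibition across replicates of 60% or more, whatever share of single replicates reaches that level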
TROY NFkB inh = inhibitors of TROY-driven NF-kB signaling, primary screen, Q293 LMP1-TROYcd cells, NF-kB luciferase, uHTS. 360,000 compounds, 0.98% hits. AID 1347056, 2019. Q293 LMP1-TROYcd NF-kB luciferase reporter, 4 h. inhibition, % at 10 µM;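 active means compounds whose plate-normalised and pattern-corrected inhibition of the luciferase reporter signal at the single screening dose is 50% or more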
HIF-2a inh = HIF-2a reporter inhibitors, primary screen, luminescence, 786-0 RCC cells; 786-0 RCC cells HIF-2a reporter, luciferase luminescence, overnight; 360,000 compounds, 0.72% hits; AID 624352, 2012; inhibition, % at 18.8 µM;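 active means inhibition of the luminescence signal of 40% or more relative to plate controls, in a single-dose primary screen at 18.75 µM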
LMP1 NFkB inh = EBV LMP1-driven NF-kappaB luciferase reporter inhibitors, primary screen, cell-based, luminescence, single point | LMP1-induced NF-kappaB luciferase reporter cells | inhibition, % at 12.5 µM | 350,000 compounds, 0.69% hits | AID 504558, 2011; in the data active means inhibition above about 41%;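 further: 0% = neutral control wells and 100% = reference inhibitor control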
Peg3 prom inh = Peg3 promoter-driven luciferase inhibitors, primary screen, cell-based, HeLa, luciferase luminescence | HeLa PEG-Prom luciferase reporter, overnight | inhibition, % at 20 µM | 360,000 compounds, 1.7% hits | AID 588405, 2011;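 active means inhibition of at least 50% at 20 µM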
* hit, by the source's call; nt = no result shown.

SMILES	TWEAK-Fn14 inh	MITF TRPM1 inh	TROY NFkB inh	HIF-2a inh	LMP1 NFkB inh	Peg3 prom inh
O=[N+]([O-])c1cccc(S(=O)(=O)Nc2nc3ccccc3nc2Nc2cccc(S(=O)(=O)N3CCCCC3)c2)c1	85.8*	33.8	70.7*	56.0*	27.9	49.9
CCN1CCN(C(=O)/C=C/c2ccc(C(C)C)cc2)CC1	-8.6	-1.3	-1.3	-4.0	2.8	6.2
COc1ccc(-c2cc3ccc(OC)cc3cn2)cc1	85.7*	15.7	41.8	-146.3	22.3	-125.9
COc1cc(/C=C2\SC(=O)NC2=O)ccc1Oc1ccc([N+](=O)[O-])cn1	-8.2	2.6	-9.2	-45.3	6.3	-1.6
CCOC(=O)C1=C(CC)Nc2ccccc2N=C1NC(=O)Nc1ccc(Cl)c(Cl)c1	72.9*	-1.6	53.3*	-71.9	38.9	-15.5
CCOc1ccccc1NC(=O)C(=O)N/N=C/c1cc(Br)ccc1O	14.3	59.1	7.2	-0.6	30.0	52.6*
COc1ccc(C=C(C(=O)c2ccccc2)c2ccccc2)cc1	8.0	nt	16.8	-21.4	nt	32.0
Cn1c(SCC(=O)Nc2nc3ccccc3s2)nnc1-c1ccccc1	-2.9	9.5	-8.9	-13.4	-8.3	-9.2
O=C(OCc1ccccc1)N(CCF)c1cn(Cc2ccccc2)c(=O)n(Cc2ccccc2)c1=O	19.0	-7.7	-16.0	12.4	-0.3	11.6
Oc1cccc(/C=N/NC(=S)NCCN2CCOCC2)c1O	-25.7	12.9	11.9	9.8	48.4*	2.9
O=C(O)c1ccc(NC(=S)NC(=O)c2ccc3ccccc3c2)cc1	-2.8	-3.1	-44.5	-142.4	-19.3	-172.6
O=C(CSc1ccc(-c2nc3ccccc3[nH]2)cn1)Nc1ccc(S(=O)(=O)N2CCCC2)cc1	51.6*	-13.3	17.6	-100.3	-33.3	-18.1
N#Cc1ccc(Nc2nc(-c3ccccc3)c(C(=O)c3ccccc3)s2)cc1	-3.0	nt	-5.3	-97.5	nt	61.0*
CCC(C)Sc1cccc(-c2nc3ccccn3c2NCc2ccccc2)c1 (stereo not drawn)	1.5	-3.1	-21.9	-300.6	-3.9	73.3*
CCc1noc(C)c1C(=O)N(C)CC(=O)Nc1cccc(OC)c1	-1.6	nt	5.6	-8.4	67.6*	1.9
O=C(CSc1nc(O)cc(=O)n1-c1ccccc1)Nc1nc2ccccc2s1	41.1	6.2	63.5*	-126.0	-11.9	-19.2
Cc1ccc(-c2nc(C=Nc3ccc(O)cc3)c(O)o2)cc1	64.0*	-15.4	-15.5	-72.6	-50.9	-99.3
C[C@]12c3[nH]c4ccc(Cl)cc4c3CCN1C(=O)[C@@H](CC(=O)NCC13CC4CC(CC(C4)C1)C3)C[C@@H]2C(=O)N1CCCCC1	60.8*	2.7	35.4	-16.0	3.0	56.4*
N/C(Cc1ccccc1)=N\OC(=O)c1cccc2ccccc12	-23.9	8.0	-57.3	-41.7	-17.4	78.2*
Cc1cccc(CSc2nc3c(c(-c4cccs4)c2C#N)CN(C)CC3)c1	39.9	-1.2	37.1	15.0	24.4	11.5
C=CCn1c(SCC(=O)Nc2sccc2C(N)=O)nc2ccccc2c1=O	46.2	7.6	33.8	12.8	0.9	35.0
N#CCn1nnc(-c2ccc3c(c2)OCO3)n1	7.2	-3.8	2.8	-29.7	-1.5	0.5
Clc1ccc2nc(N3CCNCC3)nc(-c3ccccc3)c2c1	21.7	-16.7	-16.0	15.5	-3.2	101.2*
COc1ccc(C/C(C)=N/NC(=S)Nc2ccc(C(C)C)cc2)cc1	-29.9	2.6	-16.0	-27.6	3.6	-36.8
O=C(Nc1ccccc1O)c1ccc([N+](=O)[O-])cc1	110.1*	-16.0	-27.7	-156.8	25.6	-36.9
SMILES	TWEAK-Fn14 inh	MITF TRPM1 inh	TROY NFkB inh	HIF-2a inh	LMP1 NFkB inh	Peg3 prom inh
COc1ccc2cc(C(=O)NCc3ccccc3)c(=Nc3ccc(C(=O)O)cc3)oc2c1	58.9*	2.1	-46.1	6.8	-7.2	-35.6
Cc1ccc(S(=O)(=O)NC2CCCC2)cc1C	1.6	2.0	-4.3	16.9	0.0	-3.0
CC(=O)Nc1cc(-c2cccc(NS(C)(=O)=O)c2)cn2c(-c3ccc(F)c(Cl)c3)cnc12	91.8*	nt	-2.2	-14.7	nt	22.6
CC(C)[C@H](NC(=O)c1ccccc1F)C(=O)NC1CCCCCCC1	8.0	0.4	-0.3	1.4	-9.3	-0.2
O=C(NCc1ccccc1)c1ccc(N2CCC3(CC2)CC(c2ccccc2)=NO3)c([N+](=O)[O-])c1	2.2	3.2	-3.3	-0.9	13.2	6.7
COc1cccc(CNc2nc3cc(-c4cccc(C(=O)NCCO)c4)sc3c(=O)n2C)c1	-46.1	nt	-18.6	5.7	nt	-4.4
Cn1c(N2CCN(c3ccccn3)CC2)nc2c1c(=O)n(Cc1ccc(Cl)cc1)c(=O)n2C	52.3*	9.2	53.9*	14.4	13.6	14.0
COc1ccc(/C=C/C(=O)Nc2ccc(C(C)=O)cc2)cc1S(=O)(=O)N1CCOCC1	5.4	nt	-6.9	-0.3	-2.3	-7.1
CCN(CC)S(=O)(=O)c1cccc(NC(=O)/C=C/c2ccc([N+](=O)[O-])cc2)c1	-8.1	2.8	25.9	-7.6	-12.5	-5.0
COc1ccc(C(=O)NCCN2CCCC2)cc1	10.0	3.7	0.3	15.8	1.0	17.9
O=C(C=Cc1cccs1)c1cccs1	6.9	-24.8	-44.3	-69.7	-6.6	-116.0
Cc1ccc(/C=N/Nc2ccnc3cc(Cl)ccc23)c(C)c1	18.9	86.8*	41.0	8.2	5.1	110.8*
NC(=S)n1[nH]c(-c2ccc([N+](=O)[O-])cc2)c(N=Nc2cccc(Cl)c2)c1=O	71.8*	31.0	55.7*	-70.1	13.4	25.2
CC(=O)c1cccc(NC(=O)COC(=O)COc2c(Cl)cc(Cl)c3ccc(C)nc23)c1	63.1*	-3.7	28.0	13.6	3.1	30.3
CCC(=O)NC(=S)Nc1ccc(NC(=O)c2cccnc2)cc1	72.2*	3.3	1.2	-32.9	0.6	-57.1
COc1cc(OC)c(C(=O)Nc2cc(S(=O)(=O)N3CCOCC3)ccc2N2CCOCC2)cc1OC	-27.3	nt	-5.5	20.9	5.1	-3.0
Cc1cccc(S(=O)(=O)Nc2nc3ccccc3nc2Nc2ccc3c(c2)OCO3)c1	42.3	3.0	64.0*	0.5	12.4	33.0
COc1cc(CNc2ncnc3c2[nH]c2ccc(C)cc23)cc(OC)c1	23.9	16.8	50.5*	23.1	28.2	24.2
COC(=O)c1cnc(Nc2nc(C(N)Cc3ccc(OC)cc3)cs2)nc1C(F)(F)F (stereo not drawn)	1.4	nt	-5.1	9.7	nt	24.7
